Bioassay records (PubChem BioAssay)
The full list was thinned out, with hits kept by preference.
TbPYK inhibitor – T. brucei pyruvate kinase inhibition | actives 0.12% (n = 410,000) | AID 624173 | TbPYK enzyme, Kinase-Glo Plus ATP luminescence, 45 min | Potency, µM (top dose mostly 76.8 µM), without a hit: at the highest dose activity, negative = inhibition, actives largely listed as inhibitors | Q57TT1; further: potency means the concentration at half of the fitted maximal effect; on the % scale 0 is the no-effect control and ±100 the full control effect; nearly all actives have a fitted effect of over 50% in size
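Quantitative HTS: titrated library compounds versus trypanosomal pyruvate kinase in TEA buffer (pH 7.2) containing KCl, MgCl2, BSA and Tween-20. Reactions were initiated with ADP, 130 uM final. Kinase-Glo Plus luminescence was read after 45 min at RT.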
Cycloheximide cs – affects cycloheximide protein synthesis inhibition readout, counter-screen; AID 2314; max response, %; actives 12% (n = 300,000); cell reporter, cycloheximide protein synthesis inhibition counterscreen; in the data active means max response mostly above about 13%, no sharp cut-off; inactive means mostly below about 14%; further: read at 38.3 µM for the half of the compounds with a filed dose; 0% is about no effect
Shiga inhibitor – inhibitors of Shiga toxin in Vero cells; actives 9.2% (n = 290,000); inhibition, % at 38.7 µM; Vero cells, Shiga toxin protein synthesis inhibition reporter; in the data active means inhibition mostly above about 28%, no sharp cut-off; inactive means mostly below about 43%; further: 0% is about no effect
Giardia FBPA inh – blocks Giardia fructose-bisphosphate aldolase activity; A8B2U2; purified Giardia FBPA; AID 2451; Potency, µM (doses to about 59.6 µM), for the others: at the top dose activity, negative = inhibition, most hits filed as inhibitors; actives 0.71% (n = 290,000); further: potency means the concentration at half of the fitted maximal effect; on the % scale 0 is the no-effect control and ±100 the full control effect; nearly all actives have a fitted effect of over 55% in size
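Giardia FBPA (40 nM reagent) was preincubated 10 min at RT with compound (up to 57.5 uM final), then substrate plus GAPDH/TPI/NAD/arsenate coupling system with diaphorase/resazurin was added; resorufin fluorescence (525/598 nm) was read after 20 min.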
LmPK inh – LmPK (Leishmania mexicana) enzyme inhibition; actives 0.37% (n = 290,000); purified LmPK, Kinase-Glo ATP luminescence, 1 h; Q27686; Potency, µM (highest dose often 57.5 µM), for inactives: top-dose activity change, negative = inhibition, usual class: inhibitors; further: potency means the concentration at half of the fitted maximal effect; on the % scale 0 is the no-effect control and ±100 the full control effect
Target sequence (Q27686 whole entry, looked up): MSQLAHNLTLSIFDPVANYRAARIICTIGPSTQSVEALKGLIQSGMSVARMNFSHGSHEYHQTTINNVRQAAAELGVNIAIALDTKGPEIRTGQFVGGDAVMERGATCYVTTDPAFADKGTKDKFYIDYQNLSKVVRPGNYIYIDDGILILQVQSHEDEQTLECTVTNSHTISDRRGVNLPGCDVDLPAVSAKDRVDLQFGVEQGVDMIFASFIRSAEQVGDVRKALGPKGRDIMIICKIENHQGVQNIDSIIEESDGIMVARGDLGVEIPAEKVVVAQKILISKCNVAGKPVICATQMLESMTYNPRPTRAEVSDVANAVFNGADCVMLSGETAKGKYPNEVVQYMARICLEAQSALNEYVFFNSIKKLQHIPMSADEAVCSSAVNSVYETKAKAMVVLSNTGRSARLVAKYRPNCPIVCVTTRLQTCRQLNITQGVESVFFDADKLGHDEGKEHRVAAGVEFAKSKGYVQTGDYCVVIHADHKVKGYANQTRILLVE
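qHTS format; LmPK 0.1 nM; substrates PEP 0.5 mM and ADP 0.1 mM. One-hour room-temperature incubation, then coupled luciferase luminescence; 0.5 nM enzyme wells mark activation.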
Sm TGR block – inhibitors of Schistosoma mansoni thioredoxin glutathione reductase. AID 485364. Potency, µM (highest dose often 114 µM), inactives show at the highest dose activity change, negative = inhibition, hits mostly inhibitors. Q962Y6. actives 3% (n = 360,000). purified TGR, DTNB reduction, TNB absorbance 405 nm; further: potency means the concentration at half of the fitted maximal effect; on the % scale 0 is the no-effect control and ±100 the full control effect; nearly all actives have a fitted effect of over 60% in size
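First, TGR (20 nM dispensed) and NADPH were mixed with compound. Second, a 15 min room-temperature incubation followed. Third, further NADPH and then DTNB were added to start the reaction. Finally, TNB absorbance was monitored kinetically.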
An asterisk follows results filed as active; ? = inconclusive; · = no result given; + = active, no number; [ ] = dose if it differs, or a comment. Unless noted, the call rests on the fitted dose curve; in most records, active means well fitted curve in the direction sought with a large enough effect; inconclusive means small, poorly fitted or top-dose-only effect, or another doubt; inactive means no such curve, though single readings can be large; an effect the other way counts as inactive or inconclusive.

SMILES	TbPYK inhibitor	Cycloheximide cs	Shiga inhibitor	Giardia FBPA inh	LmPK inh	Sm TGR block
COc1ncc2ncc(=O)n(C3CC3)c2n1	·	·	·	-1.0%	·	·
CN(C)/C=N/C(=S)Nc1ccc(Cl)c(Cl)c1	-5.6%	40.4*	111.5*	-7.9%	-9.6%	·
Cn1c(NCc2ccccc2)nc2cc(-c3ccccc3)sc2c1=O	0.1%	·	·	·	·	·
O=C(COC(=O)CCSc1ccccc1)NCc1ccccc1Cl	-11.9%	19.0*	43.0	0.8%	4.9%	0.0%
COCCN(C(=S)Nc1cccc(OC)c1)C(C)c1cccs1 (configuration not stated)	-4.6%	15.3*	8.8	-12.6%	0.7%	-6.7%
CCCN(CCC)S(=O)(=O)c1ccc(NC(=O)Cc2cccs2)cc1	0.6%	1.2	16.0	-3.7%	-0.7%	?
CC(C)C(=O)N1CCN(c2ccc(NC(=O)c3cccs3)cc2Cl)CC1	-1.1%	12.1	24.8*	-10.9%	-5.4%	11.2%
CC(C)OC(=O)c1c(NC(=O)c2cccs2)sc2c1CCCC2	0.2%	5.0	36.4	-0.1%	5.5%	1.3%
CCNCc1ccccc1OCc1ccccc1	2.3%	-5.4	-26.1	0.5%	0.0%	2.8%
CN(Cc1cccnc1)Cc1cn(C)nc1-c1cccc(Cl)c1	5.5%	-0.1	-13.4	2.5%	5.7%	1.5%
CCCSc1cc(NCCOC(=O)CCC)c([N+](=O)[O-])c2nonc12	22.3%	-5.0	-6.8	-11.5%	-0.8%	2µM*
Cc1cccnc1NC(=S)NC(=O)/C=C/c1ccccc1	-3.1%	30.9*	77.6*	?	-0.9%	25.4%
CC(C)(O)c1[nH]c2cc(C(F)(F)F)ccc2c1C(C)(C)O	-4.5%	8.8	37.1*	24.3%	-1.9%	-6.6%
CCOc1ccc(NC(=O)Cn2c(=O)n(CC(=O)NCc3ccccc3Cl)c(=O)c3sccc32)cc1	1.1%	·	·	·	·	-1.6%
COc1cccc(NC(=O)CN(C)C(=O)c2cc(-c3ccc(C)o3)nc3ccccc23)c1	4.3%	·	·	·	·	14.1µM*
COc1cc(NS(=O)(=O)c2ccc(NC(=S)NC(=O)c3sc4ccccc4c3Cl)cc2)ncn1	-11.3%	-1.3	-13.3	-15.9%	-2.1%	3.1%
O=C(O)CSc1nc2ccccc2s1	-1.1%	8.0	5.9	16.9%	-12.8%	4.6%
COc1ccc(-c2nnc(SC(C)C(=O)Nc3ccc4c(c3)OCCO4)o2)cc1 (configuration not stated)	-3.7%	35.0*	+	-6.3%	-2.8%	-14.6%
CCOC1=C2CN(S(=O)(=O)c3ccc(C)cc3)[C@H](c3ccccc3)C[C@@H]2N(S(=O)(=O)c2ccc(Br)cc2)[C@H](c2ccccc2)C1	-10.4%	·	·	·	·	·
Cc1ccc(N2C(=O)C3C4C=CC(CNC(=S)N5CCN(c6ccccc6)CC5)(O4)C3C2=O)cc1 (configuration not stated)	-16.3%	-4.6	-19.1	-3.9%	8.6%[11.5 µM]	2.51µM*
Cc1cnc(C(=O)Nc2cc(F)ccc2C)cn1	-8.7%	12.3	26.4	1.4%	-9.8%	·
O=C(O)c1ccc(/C=N/Nc2nc3ccccc3[nH]2)cc1	-3.9%	16.1*	24.0	12.8%	0.4%	-0.5%
CC(=O)Nc1ccc(C(=O)N/N=C/c2cccnc2)cc1	2.4%	-2.1	-7.5	2.3%	-3.1%	2.1%
CCc1ccc(Nc2n[n+](-c3ccccc3)c(-c3ccc(OCc4ccccc4)cc3)s2)cc1	-6.8%	19.0*	13.6	?	-2.8%	-24.6%
CCC(CC)C(=O)Nc1cccc(C(=O)NCCc2ccccc2)c1	7.0%	19.3*	105.4*	2.8%	0.3%	·
SMILES	TbPYK inhibitor	Cycloheximide cs	Shiga inhibitor	Giardia FBPA inh	LmPK inh	Sm TGR block
CCCCC(=O)NC(=S)Nc1cccc(NC(=O)CC)c1	0.7%	-0.9	-2.7	2.2%	2.0%	?
COc1cccc(CNC(=O)CCc2c(C)c3ccc(O)c(C)c3oc2=O)c1	-0.6%	·	·	·	·	5.3%
CCc1ccc(CN(C)C(=O)c2cc(COc3cccc(C(F)(F)F)c3)on2)nc1	-0.7%	13.8	38.9	3.4%	1.8%	-0.7%
Cc1cccc(-n2ncc3c(NCc4ccco4)ncnc32)c1	-3.1%	34.5*	64.4*	-7.7%	2.2%	44.7µM*
CC(C)c1cc(C(=O)NCc2ccco2)no1	-10.1%	41.8*	66.3*	5.3%	3.4%	50.1µM*
O=C(N/N=C/c1ccco1)c1cc(C2CC2)[nH]n1	-6.0%	35.2*	117.8*	-1.6%	-28.0%	?
Oc1ccccc1/C=N/Nc1cc(N2CCCC2)nc(N2CCCC2)n1	6.1%	11.6*	30.0	-28.7%	0.4%	-2.3%
CCOc1ncccc1C(=O)OCC(=O)N(CC(C)C)C1CCS(=O)(=O)C1 (configuration not stated)	-4.1%	-5.4	-8.0	7.1%	-0.8%	-0.9%
COC(=O)Cn1c(=NC(=O)c2ccc(Cl)s2)sc2cc(C)ccc21	-6.3%	18.2*	39.5	-0.4%	-0.6%	-7.9%
O=C(/C=C/c1ccco1)Nc1ccc2c(c1)OCCO2	-2.1%	29.5*	68.5*	-21.9%	-0.4%	20µM*
COc1cc(NS(=O)(=O)c2ccc(NC(=S)NC(=O)c3ccco3)cc2)ncn1	0.2%	-3.3	-9.2	14.0%	1.2%	39.8µM*
O=C(O)c1ccc(N2C(=O)CC(N3CCC(c4nc5ccccc5[nH]4)CC3)C2=O)cc1 (configuration not stated)	-12.1%	0.9	-6.3	?	0.5%	22.4µM*
O=C(Nc1ccc(S(=O)(=O)N2CCCCCC2)cc1)c1ccco1	-1.3%	22.7*	40.4*	5.7%	-1.5%	-13.2%
O=C(O)CNC(=O)/C(=C\c1cccc([N+](=O)[O-])c1)NC(=O)c1ccco1	-7.0%	-5.6	-4.5	-2.2%	-1.0%	-16.9%
Cc1ccc(/C=C2\SC(N3CCN(C(c4ccccc4)c4ccccc4)CC3)=NC2=O)o1	-1.0%	4.1	-10.0	?	2.8%	35.5µM*
CCOc1cc(/C=C2\SC(=N)N(c3nonc3N)C2=O)ccc1OCCN1CCOCC1	-6.6%	14.1*	21.8	?	-12.6%	1.5%
C/C(CCN1CCCc2nc(C)c(C)cc21)=N\O[C@@H](C)CN1CCCc2nc(C)c(C)cc21	·	·	·	1.2%[12.9 µM]	·	·
O=C(CSc1n[nH]c(=O)[nH]c1=O)c1ccccc1[N+](=O)[O-]	-6.4%	10.4	-4.7	-9.2%	1.3%	44.7µM*
CCCCNC(=O)N(C)c1nc2ccccc2s1	-2.6%	50.0*	67.8*	-4.5%	-0.9%	0.0%
c1ccc(-c2nccc3ccccc23)cc1	5.3%	·	·	·	·	·
O=C(Nc1nc2ccc(F)cc2s1)c1nc(S(=O)(=O)Cc2ccccc2)ncc1Cl	0.7%	·	·	·	·	?
COc1cc2c(cc1OC)C(c1cc(OC)c(O)c(OC)c1)CC(=O)N2 (configuration not stated)	3.7%	·	·	·	·	?
c1ccc(SCc2nc3ccccc3[nH]2)nc1	4.8%	26.0*	59.8*	-9.5%	-2.1%	-1.2%
O=C1CC(c2ccc(Cl)cc2)CC(=O)C1CS(=O)(=O)c1ccccc1 (configuration not stated)	-13.3%	3.7	25.9	?	-2.3%	0.631µM*
Cc1cc(C)n(-c2nc(Nc3ccccc3)nc(-n3nc(C)cc3C)n2)n1	-17.2%	8.5	-21.6	1.4%	2.5%	7.2%
